# Laboratory results as given in paper PMC7862700, “An all-to-all approach to the identification of sequence-specific readers for epigenetic DNA modifications on cytosine”.
# Columns and labels:
# Assay in all cases: DAPPL (digital affinity profiling via proximity ligation, sequencing); 10 mM Tris-HCl pH 7.5, 50 mM NaCl, 1 mM DTT, 4% glycerol, room temperature, 30 min; GST-TFs on glutathione beads, 16-mer random dsDNA library, 0.1% formaldehyde crosslink after washing; high values mean tight binding
# FEV = target: T1, FEV (Homo sapiens, UniProt Q99581 1-238); details: protein: recombinant; tags: N-terminal GST; dsDNA, one strand shown
# T1 sequence: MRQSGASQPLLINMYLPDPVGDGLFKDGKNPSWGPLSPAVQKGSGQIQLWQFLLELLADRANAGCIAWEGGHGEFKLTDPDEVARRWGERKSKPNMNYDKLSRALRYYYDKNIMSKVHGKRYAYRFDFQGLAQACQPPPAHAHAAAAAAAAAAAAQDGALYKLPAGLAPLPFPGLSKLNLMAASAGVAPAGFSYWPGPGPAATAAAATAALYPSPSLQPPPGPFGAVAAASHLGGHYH
# Summary of the method: (§1)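 Sequencing on an Illumina NextSeq500 followed washing, crosslinking with 0.1% formaldehyde, proximity ligation (BsaI/T4 ligase, 1 h, 37 °C) and PCR amplification of pools that had been incubated for 30 min at room temperature with 200 nmole of a random double-stranded 16-mer DNA library in Tris/NaCl/DTT/glycerol buffer. Each pool held DNA-barcoded human transcription factors, expressed in yeast as GST fusions and captured on glutathione beads, plus a tag-only sample. Binding signal is a hexamer's read frequency for a factor divided by its frequency in the tag-only sample.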
# ETV5 = ETV5 (Homo sapiens, UniProt P41161 1-510); details: protein: recombinant; tags: N-terminal GST; dsDNA, one strand shown
# ETV5, sequence (P41161 whole entry): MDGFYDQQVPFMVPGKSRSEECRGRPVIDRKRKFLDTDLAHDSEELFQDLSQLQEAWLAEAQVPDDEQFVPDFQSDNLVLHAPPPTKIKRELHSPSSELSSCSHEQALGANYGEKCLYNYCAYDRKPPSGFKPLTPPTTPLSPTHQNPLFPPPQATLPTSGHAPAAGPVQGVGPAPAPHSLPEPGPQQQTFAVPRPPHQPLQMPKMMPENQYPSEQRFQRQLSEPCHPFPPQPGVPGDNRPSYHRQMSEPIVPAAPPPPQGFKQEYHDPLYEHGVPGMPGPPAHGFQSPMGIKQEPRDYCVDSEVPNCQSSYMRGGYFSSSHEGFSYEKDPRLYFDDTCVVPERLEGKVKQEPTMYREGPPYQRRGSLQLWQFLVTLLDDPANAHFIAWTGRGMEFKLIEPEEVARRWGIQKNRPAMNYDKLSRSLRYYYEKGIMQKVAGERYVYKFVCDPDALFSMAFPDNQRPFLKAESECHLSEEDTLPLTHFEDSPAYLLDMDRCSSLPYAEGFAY
# Summary of the method: as §1
# HSF1 = HSF1 (Homo sapiens, UniProt Q00613 1-529); details: protein: recombinant; tags: N-terminal GST; chain copies: 3; dsDNA, one strand shown
# HSF1, sequence (Q00613 whole entry): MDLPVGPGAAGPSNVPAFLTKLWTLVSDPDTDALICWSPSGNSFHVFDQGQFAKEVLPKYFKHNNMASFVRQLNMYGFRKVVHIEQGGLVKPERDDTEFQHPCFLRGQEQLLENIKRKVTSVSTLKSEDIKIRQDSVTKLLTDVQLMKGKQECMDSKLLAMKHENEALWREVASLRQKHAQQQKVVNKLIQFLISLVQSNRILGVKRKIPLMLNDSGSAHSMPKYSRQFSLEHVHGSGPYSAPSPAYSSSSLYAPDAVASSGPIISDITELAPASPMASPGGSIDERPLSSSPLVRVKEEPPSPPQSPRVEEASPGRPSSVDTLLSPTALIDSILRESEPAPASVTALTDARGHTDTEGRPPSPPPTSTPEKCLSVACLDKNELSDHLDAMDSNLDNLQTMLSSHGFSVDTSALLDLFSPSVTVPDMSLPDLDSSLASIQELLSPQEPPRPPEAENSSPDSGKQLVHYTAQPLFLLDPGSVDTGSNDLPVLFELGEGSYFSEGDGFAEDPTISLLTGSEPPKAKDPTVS
# Summary of the method: as §1
# SPIC = target: T2, SPIC (Homo sapiens, UniProt Q8N5J4 1-248); details: protein: recombinant; tags: N-terminal GST; dsDNA, one strand shown
# T2 sequence: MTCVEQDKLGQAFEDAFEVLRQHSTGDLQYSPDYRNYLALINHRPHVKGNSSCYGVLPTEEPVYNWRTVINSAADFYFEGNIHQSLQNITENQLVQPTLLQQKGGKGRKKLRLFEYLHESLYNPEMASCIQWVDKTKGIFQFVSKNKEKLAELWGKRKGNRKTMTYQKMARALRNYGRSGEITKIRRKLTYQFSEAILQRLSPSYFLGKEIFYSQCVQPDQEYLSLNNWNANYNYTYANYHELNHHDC
# Summary of the method: as §1
# ELF4 = ELF4 (Homo sapiens, UniProt Q99607 1-663); details: protein: recombinant; tags: N-terminal GST; dsDNA, one strand shown
# ELF4, sequence (Q99607 whole entry): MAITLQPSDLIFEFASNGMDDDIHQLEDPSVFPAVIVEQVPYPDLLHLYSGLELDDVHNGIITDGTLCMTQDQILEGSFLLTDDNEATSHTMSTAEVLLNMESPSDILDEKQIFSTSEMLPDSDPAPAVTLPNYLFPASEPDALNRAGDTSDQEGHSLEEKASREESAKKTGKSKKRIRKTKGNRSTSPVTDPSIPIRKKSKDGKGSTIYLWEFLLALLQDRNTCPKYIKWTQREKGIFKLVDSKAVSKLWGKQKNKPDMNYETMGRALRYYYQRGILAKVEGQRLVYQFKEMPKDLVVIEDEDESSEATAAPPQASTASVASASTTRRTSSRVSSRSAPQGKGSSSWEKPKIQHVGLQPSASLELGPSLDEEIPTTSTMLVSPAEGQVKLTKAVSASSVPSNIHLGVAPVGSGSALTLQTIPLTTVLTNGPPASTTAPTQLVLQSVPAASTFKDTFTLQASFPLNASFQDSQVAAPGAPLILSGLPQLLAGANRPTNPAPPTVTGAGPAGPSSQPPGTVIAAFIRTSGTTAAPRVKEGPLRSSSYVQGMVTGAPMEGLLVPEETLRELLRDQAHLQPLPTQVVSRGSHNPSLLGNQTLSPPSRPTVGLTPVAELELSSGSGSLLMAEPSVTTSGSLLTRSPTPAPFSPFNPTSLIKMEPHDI
# Summary of the method: as §1
# ELK4 = target: T3, ELK4 (Homo sapiens, UniProt P28324-2 1-405); details: protein: recombinant; tags: N-terminal GST; dsDNA, one strand shown
# T3 sequence: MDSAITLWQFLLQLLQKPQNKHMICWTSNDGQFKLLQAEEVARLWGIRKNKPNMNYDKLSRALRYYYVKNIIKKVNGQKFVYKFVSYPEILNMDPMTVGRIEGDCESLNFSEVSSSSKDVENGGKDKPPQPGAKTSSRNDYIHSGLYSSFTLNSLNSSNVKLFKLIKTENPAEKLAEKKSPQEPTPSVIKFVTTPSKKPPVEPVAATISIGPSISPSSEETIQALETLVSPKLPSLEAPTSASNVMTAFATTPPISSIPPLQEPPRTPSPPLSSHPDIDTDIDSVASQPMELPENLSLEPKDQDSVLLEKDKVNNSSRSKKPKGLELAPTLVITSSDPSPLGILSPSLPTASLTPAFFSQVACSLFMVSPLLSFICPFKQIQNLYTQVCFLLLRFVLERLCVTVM
# Summary of the method: as §1
# ETV2 = target: T4, ETV2 (Homo sapiens, UniProt O00321 1-342); details: protein: recombinant; tags: N-terminal GST; dsDNA, one strand shown
# T4 sequence: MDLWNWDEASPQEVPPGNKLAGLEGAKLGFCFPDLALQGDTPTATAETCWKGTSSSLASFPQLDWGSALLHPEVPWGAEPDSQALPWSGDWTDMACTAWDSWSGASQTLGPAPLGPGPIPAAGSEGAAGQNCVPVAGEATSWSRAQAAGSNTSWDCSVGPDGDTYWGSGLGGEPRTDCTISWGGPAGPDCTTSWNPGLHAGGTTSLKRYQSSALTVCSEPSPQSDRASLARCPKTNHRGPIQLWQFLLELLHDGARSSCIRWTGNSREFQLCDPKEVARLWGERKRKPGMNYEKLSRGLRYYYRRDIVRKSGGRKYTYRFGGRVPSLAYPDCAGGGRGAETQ
# Summary of the method: as §1
# ELF3 = target: T5, ELF3 (Homo sapiens, UniProt P78545 1-371); details: protein: recombinant; tags: N-terminal GST; dsDNA, one strand shown
# T5 sequence: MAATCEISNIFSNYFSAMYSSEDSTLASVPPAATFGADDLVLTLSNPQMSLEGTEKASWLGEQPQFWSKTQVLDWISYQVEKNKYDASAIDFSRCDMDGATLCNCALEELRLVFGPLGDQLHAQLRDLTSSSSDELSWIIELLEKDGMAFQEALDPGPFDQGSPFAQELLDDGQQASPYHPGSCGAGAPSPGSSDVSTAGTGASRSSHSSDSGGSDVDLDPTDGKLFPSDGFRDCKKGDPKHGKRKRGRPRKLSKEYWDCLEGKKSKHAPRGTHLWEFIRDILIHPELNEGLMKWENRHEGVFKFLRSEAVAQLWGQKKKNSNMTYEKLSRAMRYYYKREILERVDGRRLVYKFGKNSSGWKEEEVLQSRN
# Summary of the method: as §1
# CRX = CRX (Homo sapiens, UniProt O43186 1-299); details: protein: recombinant; tags: N-terminal GST; dsDNA, one strand shown
# CRX, sequence (O43186 whole entry): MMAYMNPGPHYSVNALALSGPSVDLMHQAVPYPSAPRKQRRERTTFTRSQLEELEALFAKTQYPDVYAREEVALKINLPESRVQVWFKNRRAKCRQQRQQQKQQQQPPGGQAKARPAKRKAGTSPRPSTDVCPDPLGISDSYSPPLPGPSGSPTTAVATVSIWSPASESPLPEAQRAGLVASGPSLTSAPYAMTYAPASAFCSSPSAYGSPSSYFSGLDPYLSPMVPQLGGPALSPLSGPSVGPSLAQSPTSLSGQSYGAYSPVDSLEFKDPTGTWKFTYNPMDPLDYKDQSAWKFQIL
# Summary of the method: as §1
# ETV1 = ETV1 (Homo sapiens, UniProt P50549 1-477); details: protein: recombinant; tags: N-terminal GST; dsDNA, one strand shown
# ETV1, sequence (P50549 whole entry): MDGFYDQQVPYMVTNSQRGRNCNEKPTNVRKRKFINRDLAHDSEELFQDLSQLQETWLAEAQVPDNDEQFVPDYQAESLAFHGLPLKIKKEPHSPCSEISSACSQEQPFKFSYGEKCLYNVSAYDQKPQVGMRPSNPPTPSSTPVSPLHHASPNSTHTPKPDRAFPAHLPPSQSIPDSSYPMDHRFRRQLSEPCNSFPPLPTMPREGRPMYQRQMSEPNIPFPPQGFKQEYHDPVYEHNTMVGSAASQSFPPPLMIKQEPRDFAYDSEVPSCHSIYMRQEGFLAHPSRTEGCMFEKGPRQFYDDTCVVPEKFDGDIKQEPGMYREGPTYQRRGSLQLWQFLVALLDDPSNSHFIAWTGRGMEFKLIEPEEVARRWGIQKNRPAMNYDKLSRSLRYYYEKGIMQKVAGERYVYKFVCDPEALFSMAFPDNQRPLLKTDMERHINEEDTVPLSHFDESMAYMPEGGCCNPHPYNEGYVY
# Summary of the method: as §1
Sequence,binding signal (FEV),binding signal (ETV5),binding signal (HSF1),binding signal (SPIC),binding signal (ELF4),binding signal (ELK4),binding signal (ETV2),binding signal (ELF3),binding signal (CRX),binding signal (ETV1)
TTTAAC,"1.09 fold enrichment (6-mer frequency, TF over GST control)","1.12 fold enrichment (6-mer frequency, TF over GST control)","1.22 fold enrichment (6-mer frequency, TF over GST control)","1.23 fold enrichment (6-mer frequency, TF over GST control)","1.14 fold enrichment (6-mer frequency, TF over GST control)","1.13 fold enrichment (6-mer frequency, TF over GST control)","1.24 fold enrichment (6-mer frequency, TF over GST control)","1.15 fold enrichment (6-mer frequency, TF over GST control)","1.74 fold enrichment (6-mer frequency, TF over GST control)","1.18 fold enrichment (6-mer frequency, TF over GST control)"
CTCTCT,"1.67 fold enrichment (6-mer frequency, TF over GST control)","1.57 fold enrichment (6-mer frequency, TF over GST control)","1.69 fold enrichment (6-mer frequency, TF over GST control)","1.77 fold enrichment (6-mer frequency, TF over GST control)","1.74 fold enrichment (6-mer frequency, TF over GST control)","1.74 fold enrichment (6-mer frequency, TF over GST control)","1.63 fold enrichment (6-mer frequency, TF over GST control)","1.58 fold enrichment (6-mer frequency, TF over GST control)","1.5 fold enrichment (6-mer frequency, TF over GST control)","1.49 fold enrichment (6-mer frequency, TF over GST control)"
GTACTT,"2.21 fold enrichment (6-mer frequency, TF over GST control)","1.95 fold enrichment (6-mer frequency, TF over GST control)","1.35 fold enrichment (6-mer frequency, TF over GST control)","1.86 fold enrichment (6-mer frequency, TF over GST control)","1.86 fold enrichment (6-mer frequency, TF over GST control)","1.78 fold enrichment (6-mer frequency, TF over GST control)","1.88 fold enrichment (6-mer frequency, TF over GST control)","2.04 fold enrichment (6-mer frequency, TF over GST control)","1.6 fold enrichment (6-mer frequency, TF over GST control)","2.05 fold enrichment (6-mer frequency, TF over GST control)"
ACGATT,"1.28 fold enrichment (6-mer frequency, TF over GST control)","1.36 fold enrichment (6-mer frequency, TF over GST control)","1.69 fold enrichment (6-mer frequency, TF over GST control)","1.39 fold enrichment (6-mer frequency, TF over GST control)","1.39 fold enrichment (6-mer frequency, TF over GST control)","1.43 fold enrichment (6-mer frequency, TF over GST control)","1.24 fold enrichment (6-mer frequency, TF over GST control)","1.31 fold enrichment (6-mer frequency, TF over GST control)","1.99 fold enrichment (6-mer frequency, TF over GST control)","1.31 fold enrichment (6-mer frequency, TF over GST control)"
CACGTA,"1.1 fold enrichment (6-mer frequency, TF over GST control)","1.13 fold enrichment (6-mer frequency, TF over GST control)","1.05 fold enrichment (6-mer frequency, TF over GST control)","1.22 fold enrichment (6-mer frequency, TF over GST control)","1.2 fold enrichment (6-mer frequency, TF over GST control)","1.23 fold enrichment (6-mer frequency, TF over GST control)","1.09 fold enrichment (6-mer frequency, TF over GST control)","1.18 fold enrichment (6-mer frequency, TF over GST control)","1.06 fold enrichment (6-mer frequency, TF over GST control)","1.14 fold enrichment (6-mer frequency, TF over GST control)"
ACTTCC,"12.4 fold enrichment (6-mer frequency, TF over GST control)","8.86 fold enrichment (6-mer frequency, TF over GST control)","1.55 fold enrichment (6-mer frequency, TF over GST control)","8.15 fold enrichment (6-mer frequency, TF over GST control)","7.63 fold enrichment (6-mer frequency, TF over GST control)","6.63 fold enrichment (6-mer frequency, TF over GST control)","8.23 fold enrichment (6-mer frequency, TF over GST control)","7.67 fold enrichment (6-mer frequency, TF over GST control)","1.21 fold enrichment (6-mer frequency, TF over GST control)","8.66 fold enrichment (6-mer frequency, TF over GST control)"
TCTCCC,"1.7 fold enrichment (6-mer frequency, TF over GST control)","1.64 fold enrichment (6-mer frequency, TF over GST control)","1.65 fold enrichment (6-mer frequency, TF over GST control)","1.51 fold enrichment (6-mer frequency, TF over GST control)","1.78 fold enrichment (6-mer frequency, TF over GST control)","1.63 fold enrichment (6-mer frequency, TF over GST control)","1.54 fold enrichment (6-mer frequency, TF over GST control)","1.78 fold enrichment (6-mer frequency, TF over GST control)","1.7 fold enrichment (6-mer frequency, TF over GST control)","1.78 fold enrichment (6-mer frequency, TF over GST control)"
TATTTA,"1.4 fold enrichment (6-mer frequency, TF over GST control)","1.47 fold enrichment (6-mer frequency, TF over GST control)","1.75 fold enrichment (6-mer frequency, TF over GST control)","1.69 fold enrichment (6-mer frequency, TF over GST control)","1.45 fold enrichment (6-mer frequency, TF over GST control)","1.66 fold enrichment (6-mer frequency, TF over GST control)","1.43 fold enrichment (6-mer frequency, TF over GST control)","1.57 fold enrichment (6-mer frequency, TF over GST control)","2.47 fold enrichment (6-mer frequency, TF over GST control)","1.51 fold enrichment (6-mer frequency, TF over GST control)"
